This is one part of a sample in which hits are shown more often than they occur.
TcdB inh – TcdB glycohydrolase inhibitors, primary screen, biochemical, single point, plate reader. TcdB glycohydrolase enzymatic assay. hit rate 0.24% among 350,000. AID 652162, 2013. inhibition, % at 9.99 µM; in the data active means inhibition above about 10%
Bead autofluor – compound fluorescence in toxin protease inhibitor counterscreen | compound autofluorescence counterscreen, microsphere flow cytometry; hits give high values | AID 624483 | fluorescence intensity (test concentration not listed) | hit rate 3.1% among 360,000; in the data active means fluorescence intensity above about 16000; inconclusive means no clear call, values can overlap the other calls
BoNT-A LC inh2 – BoNT/A light chain protease inhibitors, primary screen, biochemical, flow cytometry, MLPCN library; AID 588499, 2011; Botulinum neurotoxin type A light chain protease (Clostridium botulinum A str. ATCC 3502); inhibition, % at 10 µM; hit rate 0.17% among 360,000; multiplex microsphere protease substrate cleavage; further: plate controls were buffer without enzyme for full effect and enzyme alone for no effect
BoNT F protease – BoNT/F light chain protease inhibitors, primary screen, biochemical, flow cytometry, MLPCN library; hit rate 0.22% among 360,000; Multiplex microsphere protease cleavage assay; inhibition, % at 10 µM; AID 588497, 2011; in the data active means inhibition above about 35%, passing the limit was not always enough; inconclusive means no clear call, values can overlap the other calls; further: plate controls were buffer without enzyme for full effect and enzyme alone for no effect
Anthrax LF prot – Bacillus anthracis LF protease inhibitors, primary screen, biochemical, multiplex microsphere, MLPCN library. Lethal factor (Bacillus anthracis), P15917. AID 588501, 2011. inhibition, % at 10 µM. hit rate 0.12% among 360,000. multiplex microsphere protease cleavage assay; further: plate controls were buffer without enzyme for full effect and enzyme alone for no effect
* hit, by the source's call; ? = inconclusive; . = no result given. Unless noted, no stated cut-off is given here; in the data, active means inhibition above about 30%; inconclusive means no clear call, values can overlap the other calls; inactive means below that.

SMILES | TcdB inh | Bead autofluor | BoNT-A LC inh2 | BoNT F protease | Anthrax LF prot
CC(C)CSc1ncnc2c1oc1nc3c(cc12)COC(C)(C)C3 | . | 20132* | -1 | -3 | 2
O=S(=O)(c1cc(Cl)ccc1Cl)N1CCCCC1 | . | 9669 | -1 | 0 | -15
CCCCNc1c2c(nc3c(-c4ccccc4)c(C)nn13)CCC2 | -8 | 20079* | 2 | 2 | -7
CCOC(=O)CC(/C(C)=N\O)c1ccccc1 (stereo unspecified) | . | 21192* | -5 | -5 | 1
CCNC(=O)C[C@H]1C=C[C@H](NC(=O)NC2CCCCC2)[C@@H](CO)O1 | -7 | . | . | . | .
CN(C)C(=C(C#N)C#N)N1CCN(c2ccc(Cl)c(Cl)c2)CC1 | . | 20347* | 1 | -1 | -5
COc1ccc(CN(C)C[C@@H]2Oc3ccc(NS(=O)(=O)c4ccc(C)cc4)cc3CC(=O)N([C@H](C)CO)C[C@H]2C)cc1 | -3 | . | . | . | .
Cn1c(=O)oc2cc(S(=O)(=O)N3CCC4(CC3)OCCO4)ccc21 | . | 22987* | 3 | 3 | -2
C[C@@H]1CN([C@H](C)CO)S(=O)(=O)c2ccc(/C=C/c3ccccc3)cc2O[C@H]1CN(C)C(=O)C1CC1 | 3 | . | . | . | .
CN(C)[C@H]1N(C(=O)c2ccc(Br)cc2)N=C2c3ccccc3S(=O)(=O)N21 | -1 | 19842* | ? | 0 | -1
O=C(Nc1ccc2c(c1)OCO2)Nc1ccccn1 | 2 | 2152 | 0 | -5 | -2
N#Cc1nc(-c2ccc(Cl)cc2)oc1NCc1cccc2c1OCO2 | . | 19143* | 1 | -2 | -1
CCn1cnc2cc(NCc3cccc(OC)c3O)ccc21 | -4 | 7113 | -2 | -20 | -8
O=C(CSc1nc2cc(Cl)ccc2o1)NCCc1ccccc1 | . | 19890* | -1 | -4 | 0
CC(=O)Nc1ccccc1C | 0 | 5738 | 0 | 0 | -4
CN1C[C@H]2[C@@H](c3ccccc31)[C@@H](CO)N2C(=O)C1CC1 | -1 | . | . | . | .
CCn1c(O)c(/C=N/N=C2CCCC2)c2ccc(C3=NNC(=O)CC3)cc21 | . | 23877* | -4 | -7 | -4
O=S(=O)(Nn1c(O)c(C=C2N=c3ccccc3=N2)sc1=S)c1ccccc1 | 0 | 4112 | 6 | 3 | 0
N#C[C@H]1[C@H](c2ccccc2C2=CCCCC2)[C@@H](CO)N1S(=O)(=O)c1cccc(F)c1 | -2 | . | . | . | .
Cc1csc(N=Nc2ccc(N(C)C)cc2)[n+]1[O-] | 13* | 4184 | 0 | -2 | -2
COc1cc2nc(CC(C)C)n(NC(=O)c3ccccc3)c(=O)c2cc1OC | 1 | 22766* | ? | 3 | 1
COc1cccc(CNc2cccc3cccnc23)c1O | . | 16704* | -3 | -10 | -8
Cc1ccc(S(=O)(=O)Nc2ccc3c(c2)CC(=O)N([C@@H](C)CO)C[C@@H](C)[C@H](CN(C)C(=O)Nc2ccc(C(F)(F)F)cc2)O3)cc1 | 0 | . | . | . | .
Cc1cccc(Oc2coc3cc(OC(=O)c4cc5ccccc5oc4=O)ccc3c2=O)c1 | . | 20697* | ? | -1 | -1
CC(C)C(O)P(=O)(OCc1ccccc1)c1ccc(N(C)C)cc1 (stereo unspecified) | . | 20468* | -2 | -3 | -4
SMILES | TcdB inh | Bead autofluor | BoNT-A LC inh2 | BoNT F protease | Anthrax LF prot
CC(C)Oc1ccc(NC(=O)CCC(=O)O)cc1 | . | 16641* | -1 | 0 | -1
CC1(O)c2ccccc2C(=O)N1Cc1ccccc1 (stereo unspecified) | . | 17655* | -2 | -2 | 1
CCN(CC)CCCOC(=O)C(OC(C)C)(c1ccccc1)c1ccccc1 | . | ? | 36* | 43* | -22
CCCc1[nH]n(-c2nc3ccccc3s2)c(=O)c1C=NCCN1CCOCC1 | . | 15365 | ? | 27 | -7
CN(C)C(=O)c1ccc(-c2ccccc2[C@@H]2[C@@H](CO)N(C(=O)C3CCCC3)[C@H]2C#N)cc1 | -1 | . | . | . | .
C[C@@H]1CN([C@@H](C)CO)C(=O)Cc2cc(NC(=O)CCC(F)(F)F)ccc2O[C@H]1CN(C)Cc1ccc(Cl)c(Cl)c1 | 0 | . | . | . | .
Cc1ccc(C(=O)Nc2ccc3c(c2)nc2n3CCSC2)cc1 | . | 23988* | 2 | 4 | 5
C[C@@H]1CN([C@@H](C)CO)C(=O)c2cc(-c3cccnc3)cnc2O[C@H]1CN(C)C(=O)Nc1ccc2c(c1)OCO2 | 0 | . | . | . | .
CCC(=O)n1nc(-c2ccccc2)nc1SCC(=O)Nc1ccc(C)cc1 | . | 21542* | -1 | -3 | -1
CC(C)OC(=O)CSc1nnc(Cc2ccccc2)n1Cc1ccco1 | . | 19241* | 2 | -1 | -9
Cc1ccc2nc(SCC(=O)Nc3cccnc3Cl)[nH]c2c1 | 5 | 3834 | 0 | 2 | -4
CC(C)c1ccccc1NC(=O)c1cccnc1 | . | 4389 | 0 | 11 | 4
COc1ccc(CCNC(=O)c2cc(-c3ccccc3OC)on2)cc1OC | . | 24479* | ? | -5 | 0
CCCCCc1nnc(N)s1 | . | 16328* | -1 | -1 | -4
O=C(Nc1ccc2c(c1)OCO2)C1COc2ccccc2O1 (stereo unspecified) | . | 3103 | -1 | -26 | -2
c1ccc(-c2nn3c(Cn4nnc5ccccc54)nnc3s2)nc1 | . | 5692 | 0 | -5 | -6
Cc1ccc(NC(=O)CN2CCN(C(=O)c3ccco3)CC2)cc1 | -3 | 3693 | 1 | 9 | -3
Cc1cc(N)ccc1N1CCCC1 | . | 1599 | -3 | -116 | -74
CCC(=O)Nc1ccc2c(c1)OC[C@H](C)N(C(=O)Cc1cccnc1)C[C@@H](C)[C@H](OC)CN(C)C2=O | 1 | . | . | . | .
C=CCn1c(SCC(=O)Nc2nnc(CC)s2)nnc1-c1ccco1 | . | 2731 | -1 | ? | -9
C=CCNc1n[nH]c(=S)s1 | 15* | 3665 | 0 | -2 | 3
CCOC(=O)N1CCN(C(=O)CN(C2CCCCC2)S(=O)(=O)c2ccc(Cl)cc2)CC1 | 2 | 22589* | 1 | 1 | -1
Cc1ccc(S(=O)(=O)NCC[C@H]2CC[C@H](NS(=O)(=O)c3ccccc3Cl)[C@H](CO)O2)cc1 | 0 | . | . | . | .
COc1ccccc1-c1cn(CC[C@H]2CC[C@@H](NC(=O)C3CCOCC3)[C@H](CO)O2)nn1 | 2 | . | . | . | .
C[C@@H]1CN([C@@H](C)CO)C(=O)Cc2cc(NS(=O)(=O)c3ccc(Cl)cc3)ccc2O[C@@H]1CN(C)Cc1ccc(C(=O)O)cc1 | 0 | . | . | . | .
CCOC(=O)n1c(SCC(N)=O)nc2ccccc21 | . | 3304 | -2 | -17 | -2
CN(C)CCNc1nc(-c2ccco2)c2c(c1C#N)CC(C)(C)OC2 | . | 24132* | -2 | -1 | 2
Cc1cccc(C)c1OCCCCc1c(C)n[nH]c1C | . | 22821* | 0 | -5 | -8

Screening data: PubChem BioAssay, several laboratories
